Assay outcomes: PubChem, Broad Institute
Vc quorum ag-1: inducers of Vibrio cholerae quorum light production without autoinducers. AID 588436. V. cholerae BH1578 lux reporter, luminescence, 6 h. activation, % at 18.7 µM. actives 0.16% (n = 350,000); in the data active = activation mostly above about 9.7%, no sharp cut-off
TcdB GH inh: TcdB glycohydrolase inhibition; inhibition, % at 9.99 µM; TcdB glycohydrolase enzymatic assay, plate reader; P18177; actives 0.24% (n = 350,000); AID 652162; in the data active = inhibition above about 10%
FadD28 binding: blocks FadD28 binding to the bisubstrate probe; AID 588549; actives 0.22% (n = 360,000); fluorescence polarization; inhibition, % at 12.5 µM; in the data active = inhibition above about 8.5%, passing the limit was not always enough
BioA inh: blocks M. tuberculosis BioA enzyme activity; purified M. tuberculosis BioA enzyme, plate reader; inhibition, % at 9.99 µM; actives 0.096% (n = 360,000); AID 602481; in the data active = inhibition above about 40%
Vc quorum ag-2: quorum light induction in BH1578 reporter strain. shares compounds with Vc quorum ag-1. V. cholerae BH1578 lux reporter, luminescence, 6 h. activation, % at 50 µM. 620 tested, under 10 active. AID 602243; call rule not given here
HeLa 24h tox: HeLa cell viability loss at 24 h. CellTiter-Glo ATP luminescence. 25 tested, under 10 active. activity change, negative = cytotoxicity, % at 35 µM. shares compounds with Vc quorum ag-1;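 active = signal drop with fitted half-maximal concentration at or below twice the highest valid dose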
Hits are given with their value. Sampled rows, rich in hits. Any-hit rate of the full collection: about 0.54%.

Results for Cc1cc(C)n2cc(COc3ccc4ccccc4c3)nc2n1 ?
Vc quorum ag-1: active; TcdB GH inh: inactive; FadD28 binding: inactive; Vc quorum ag-2: inactive

What do the screens show for `COc1ccccc1NC(=O)COC(=O)c1cc2ccccc2s1`?
HeLa 24h tox: inactive

What do the screens show for `COc1ccc(S(=O)(=O)Nc2cccc(S(=O)(=O)N3CCCC3)c2)cc1OC`?
Vc quorum ag-1: inactive; TcdB GH inh: inactive; FadD28 binding: inactive; BioA inh: inactive; Vc quorum ag-2: inactive

Results for C/C=C/c1ccc([C@H]2[C@@H](CO)N(S(C)(=O)=O)[C@@H]2CN(CCC)C(C)=O)cc1 ?
TcdB GH inh: inactive

What do the screens show for `CSc1cnnc2ccccc12`?
TcdB GH inh: inactive; FadD28 binding: inactive

How did COc1ccc2c(c1OC)C(=O)N(c1nccs1)C2 do in these assays?
Vc quorum ag-1: inactive; FadD28 binding: inactive; BioA inh: inactive; Vc quorum ag-2: inactive

What do the screens show for `COc1ccc(NS(=O)(=O)c2cc(N=Nc3c(O)[nH]c(=O)[nH]c3=O)ccc2OC)cc1Br`?
Vc quorum ag-1: inactive; TcdB GH inh: inactive; FadD28 binding: inactive; BioA inh: inactive

How did CC(=O)Nc1ccc(-c2ccc(NC(C)=O)c(O)c2)cc1O do in these assays?
Vc quorum ag-1: inactive; TcdB GH inh: inactive; FadD28 binding: inactive; BioA inh: inactive

How did CCS(=O)(=O)Nc1ccc(C(=O)c2ccccc2)cc1 do in these assays?
Vc quorum ag-1: inactive; FadD28 binding: inactive; BioA inh: inactive

How did Cc1c(Cl)cccc1-n1c(SCC(=O)NCc2cccs2)nnc1-c1ccncc1 do in these assays?
Vc quorum ag-1: inactive; FadD28 binding: inactive; BioA inh: inactive

Results for CC(Cl)C(=O)c1c(N)n(C)c(=O)n(C)c1=O (configuration not stated) ?
Vc quorum ag-1: inactive; TcdB GH inh: inactive; FadD28 binding: inactive

What do the screens show for `Cc1oc2ccc(NS(=O)(=O)c3ccc(F)cc3)cc2c1C(=O)O`?
Vc quorum ag-1: inactive; TcdB GH inh: inactive; FadD28 binding: inactive; BioA inh: inactive

What do the screens show for `O=C(Cc1ccc(-c2ccccc2)cc1)NC1CCCC1`?
TcdB GH inh: inactive; FadD28 binding: inactive; BioA inh: inactive; HeLa 24h tox: inactive

How did Cn1cnnc1SCCOc1ccc(Cl)cc1 do in these assays?
Vc quorum ag-1: 132; TcdB GH inh: inactive; FadD28 binding: inactive; Vc quorum ag-2: inactive

Results for Cc1ccc(C)c(S(=O)(=O)Nc2ccc(O)c3ccccc23)c1 ?
Vc quorum ag-1: inactive; TcdB GH inh: inactive; FadD28 binding: inactive; BioA inh: inactive

Results for CSc1ccc(C#N)cc1NC(=O)c1ccc(Cl)cc1Cl ?
Vc quorum ag-1: 185.7; FadD28 binding: inactive; Vc quorum ag-2: inactive

How did N#Cc1nc(-c2ccc(OCc3ccc(Cl)cc3)cc2)oc1NCc1cccnc1 do in these assays?
Vc quorum ag-1: 17; FadD28 binding: inactive; BioA inh: inactive; Vc quorum ag-2: inactive

Results for Cc1ccc(SCc2nc(-c3cccnc3)no2)cc1 ?
Vc quorum ag-1: 21; FadD28 binding: inactive; BioA inh: inactive; Vc quorum ag-2: inactive

Results for Cc1c(Cl)cccc1-n1cnc(=O)c2ccccc21 ?
Vc quorum ag-1: inactive; TcdB GH inh: inactive; FadD28 binding: inactive; HeLa 24h tox: inactive

Results for Cc1ccc(C)c(S(=O)(=O)N2CCN(C(=O)c3n[nH]c(=O)c4ccccc34)CC2)c1 ?
Vc quorum ag-1: 32; TcdB GH inh: inactive; FadD28 binding: inactive; BioA inh: inactive; Vc quorum ag-2: inactive

Results for CC(C)NC(=O)c1cnc(Sc2ncc(C(F)(F)F)cc2Cl)n1C ?
Vc quorum ag-1: inactive; FadD28 binding: inactive; BioA inh: inactive; Vc quorum ag-2: inactive

What do the screens show for `Cc1ccc(SC(C)c2nc(-c3ccccc3)no2)cc1` (configuration not stated)?
Vc quorum ag-1: inactive; FadD28 binding: inactive

How did CCS(=O)(=O)Nc1ccc(C(=O)OC)cc1 do in these assays?
Vc quorum ag-1: 17; FadD28 binding: inactive; BioA inh: inactive; Vc quorum ag-2: inactive

Results for COc1cc(/C=N/Nc2ccc(Cl)c(C(=O)O)c2)ccc1OC(=O)c1ccco1 ?
Vc quorum ag-1: inactive; TcdB GH inh: inactive; FadD28 binding: inactive; BioA inh: inactive

How did COc1ccc(C=C(C#N)C(=O)c2ccccc2)cc1 do in these assays?
TcdB GH inh: inactive

What do the screens show for `Cc1ccccc1OC(C)c1nc(-c2ccccc2)no1` (configuration not stated)?
Vc quorum ag-1: inactive; FadD28 binding: inactive; BioA inh: inactive; Vc quorum ag-2: inactive

How did O=C(COC(=O)/C=C/c1ccccc1)NC1CCCC1 do in these assays?
Vc quorum ag-1: 528.9; TcdB GH inh: inactive; FadD28 binding: inactive; BioA inh: inactive; Vc quorum ag-2: inactive

How did Cc1noc(C)c1S(=O)(=O)Nc1ccc2c(c1)C(=O)N([C@@H](C)CO)C[C@H](C)[C@@H](CN(C)Cc1ccc3c(c1)OCO3)OCCCC[C@@H](C)O2 do in these assays?
TcdB GH inh: inactive; BioA inh: inactive

How did COc1ccccc1NC(=O)COC(=O)c1ccc(C)cc1 do in these assays?
HeLa 24h tox: inactive

What do the screens show for `COc1ccccc1NC(=O)CN1CCN(c2ccccc2F)CC1`?
Vc quorum ag-1: 35; FadD28 binding: inactive; BioA inh: inactive; Vc quorum ag-2: inactive

How did Cc1ccc(Oc2nccc(-c3ccc(Cl)cc3)n2)cc1 do in these assays?
Vc quorum ag-1: inactive; FadD28 binding: inactive; Vc quorum ag-2: inactive

What do the screens show for `O=C(c1ccccc1)N1CCC(c2nc(-c3ccc(S(=O)(=O)N4CCOCC4)cc3)no2)CC1`?
Vc quorum ag-1: inactive; FadD28 binding: inactive; BioA inh: inactive; Vc quorum ag-2: inactive

Results for Clc1ccc(-c2cc(COc3ccc4ccccc4c3)no2)cc1 ?
Vc quorum ag-1: inactive; FadD28 binding: inactive; Vc quorum ag-2: inactive

How did CCCC#Cc1cnc2c(c1)C(=O)N([C@@H](C)CO)C[C@H](C)[C@H](CN(C)C(=O)Nc1cc(F)ccc1F)O2 do in these assays?
TcdB GH inh: inactive; BioA inh: inactive

How did CN(C)c1ccc(NC(=O)Cn2ncn3c(cc4ccccc43)c2=O)cc1 do in these assays?
Vc quorum ag-1: inactive; TcdB GH inh: inactive; FadD28 binding: inactive; BioA inh: inactive

What do the screens show for `COc1cc(/C=C2\SC(=S)N(NC(=O)c3ccncc3)C2=O)ccc1O`?
Vc quorum ag-1: inactive; TcdB GH inh: inactive; FadD28 binding: inactive

Results for COCCNC(=S)N(CCCO)Cc1cc2cc3c(cc2[nH]c1=O)OCCO3 ?
Vc quorum ag-1: 389; TcdB GH inh: inactive; FadD28 binding: inactive; BioA inh: inactive; Vc quorum ag-2: inactive

What do the screens show for `CN1C(=O)c2cc(NC(=O)c3ccc(F)cc3)ccc2OC[C@@H]2O[C@H](CC(=O)NCC3CCCCC3)CC[C@@H]21`?
TcdB GH inh: inactive; BioA inh: inactive

Results for O=C(C[C@@H]1CC[C@H]2[C@@H](COC[C@H](O)CN2Cc2ccccc2)O1)N1CCOCC1 ?
TcdB GH inh: inactive; BioA inh: inactive
